Data reported in PubChem BioAssay (EPA / NIEHS).
Results filed as inconclusive are left out. Calls of active or inactive are those of the source. The calls were made as follows, unless noted: active = hit-call score of the fitted dose curve at least 0.9, where 1 is the maximum; inconclusive = response in the unintended direction; inactive = score below 0.9.

Experiments:
[1] = CCTE_Shafer_MEA_acute_synchrony_index: CCTE's Neural Acute Assay for Synchrony, Shafer Lab (AID 2284027; active = hit-call score of the fitted dose curve at least 0.9, where 1 is the maximum; inactive = score below 0.9;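 also: fitted for loss of signal so actives lower synchrony relative to DMSO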)
Summary of the method: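 Readout is percent change in the unitless network synchrony index (0 low, 1 high) between a 40-min baseline and a 40-min recording in compound. Cultures were primary rat cortical neurons on MEAs, treated at 0.03-40 uM on DIV 13 or 15.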

[2] = CCTE_Deisenroth_AIME_384WELL_CTox_Active: Cytotoxicity Assessment (CTOX) in CCTE's 384-well Estrogen Receptor Transactivation Assay with AIME metabolic competence (metabolism positive), Deisenroth Lab (AID 2284037);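 also: chemicals first conditioned 2 h by alginate-bound induced rat liver S9 before cells; activity means signal loss indicating cell death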
Summary of the method: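 Cytotoxicity in VM7Luc4E2 breast cells, 24 hour, measured as protease-substrate fluorescence loss, after 2-hour metabolic conditioning with induced rat hepatic S9 in alginate microspheres. Concentrations 0.002 - 200 uM, 10 points, bidirectional fitting.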

[3] = target: Estrogen receptor (Homo sapiens) (UniProt P03372); experiment: CCTE_Deisenroth_AIME_384WELL_LUC_Inactive: CCTE's 384-well Estrogen Receptor Transactivation Assay without AIME metabolic competence (ERTA luciferase; metabolism negative), Deisenroth Lab (AID 2284038);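 also: VM7Luc4E2 breast cells given medium preincubated 2 h with S9-free microspheres; hits raise estrogen receptor luciferase signal so potencies reflect agonists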
Summary of the method: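 Metabolism-negative mode: chemicals (10-point, 0.002–200 uM) held 2 h with alginate-water microspheres, then conditioned medium applied to VM7Luc4E2 cells for 24 h. Luciferase induction referenced to 17beta-estradiol.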

[4] = CCTE_Deisenroth_AIME_384WELL_CTox_Inactive: Cytotoxicity Assessment (CTOX) in CCTE's 384-well Estrogen Receptor Transactivation Assay without AIME metabolic competence (metabolism negative), Deisenroth Lab (AID 2284039);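 also: cell viability via live-cell protease substrate cleaved to fluorescent probe; cells exposed 24 h to medium preincubated 2 h with alginate-water beads without S9; loss of fluorescence signal means loss of viability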
Summary of the method: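 Fluorescent protease-substrate viability readout after 24 h exposure of VM7Luc4E2 cells to conditioned medium. Chemicals (0.002–200 uM) first sat 2 h over alginate-water beads, no S9. Data fitted bidirectionally, loss of signal meaning viability loss.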

[5] = tested on: DIO2 (gene 1734); experiment: CCTE_GLTED_hDIO2: CCTE's human Deiodinase 2 (DIO2) Inhibition Assay, Great Lakes Toxicology and Ecology Division (GLTED) Lab (AID 2284050)
Summary of the method: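 hDIO2 enzyme + test chem, 3 h → free iodide from substrate; step 2: Sandell-Kolthoff (Ce IV reduction by As, iodide-catalysed), spectrophotometric read. Triplicate plates; DMSO = baseline.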

Estrogen receptor (Homo sapiens), sequence (P03372 whole entry, looked up): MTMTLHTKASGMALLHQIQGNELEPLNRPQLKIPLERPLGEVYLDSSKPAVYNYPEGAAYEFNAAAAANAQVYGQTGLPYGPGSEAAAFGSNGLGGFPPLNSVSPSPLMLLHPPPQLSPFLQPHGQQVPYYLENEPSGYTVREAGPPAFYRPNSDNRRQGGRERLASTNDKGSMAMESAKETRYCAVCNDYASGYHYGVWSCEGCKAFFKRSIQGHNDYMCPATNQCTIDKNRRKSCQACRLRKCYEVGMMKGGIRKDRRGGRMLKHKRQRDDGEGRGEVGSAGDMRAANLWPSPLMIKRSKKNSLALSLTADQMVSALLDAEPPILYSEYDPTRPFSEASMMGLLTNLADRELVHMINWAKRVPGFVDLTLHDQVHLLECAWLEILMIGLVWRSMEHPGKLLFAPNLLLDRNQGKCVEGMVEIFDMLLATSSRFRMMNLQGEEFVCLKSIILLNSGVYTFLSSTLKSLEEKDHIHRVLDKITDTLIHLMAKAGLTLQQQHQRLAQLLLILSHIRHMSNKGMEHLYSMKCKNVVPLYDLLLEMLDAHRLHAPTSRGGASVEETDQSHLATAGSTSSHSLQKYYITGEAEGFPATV

CCOC(=O)c1ccccc1C(=C1C=C(Br)C(=O)C(Br)=C1)c1cc(Br)c(O)c(Br)c1
outcome [1]: inactive

CCCCC/C=C\CCC=O
AC50 [2]: 100 µM (active)
outcome [3]: inactive
outcome [4]: inactive

O=C(C(Cl)Cl)N1CCOC12CCCCC2
outcome [3]: inactive
AC50 [4]: 19.8 µM (active)

CC=C1CC2C=CC1C2 (stereo not given)
outcome [2]: inactive
outcome [3]: inactive
outcome [4]: inactive
AC50 [5]: 100 µM (active)

C=C1C2CCC(C2)C1(C)C (stereo not given)
outcome [2]: inactive
outcome [3]: inactive
outcome [4]: inactive

O=S(=O)(O)c1ccccc1C=Cc1ccc(-c2ccc(C=Cc3ccccc3S(=O)(=O)O)cc2)cc1
outcome [3]: inactive
outcome [5]: inactive

CCCCC/C=C\C/C=C\CCCCCCCC(=O)OC
AC50 [5]: 46 µM (active)

CC1=NN(c2cc(S(=O)(=O)O)ccc2Cl)C(=O)C1N=Nc1ccccc1 (stereo not given)
outcome [3]: inactive
outcome [4]: inactive

NC(CO)(CO)CO
outcome [3]: inactive
outcome [4]: inactive

CC/C=C\C/C=C\C/C=C\CCCCCCCC(=O)O
AC50 [5]: 21.2 µM (active)

C=CC(=O)NC(C)(C)CS(=O)(=O)O
outcome [2]: inactive
outcome [3]: inactive
outcome [4]: inactive

CCCCCCCC/C=C\CCCCCCCC(=O)O
AC50 [5]: 79.4 µM (active)

CCCCCCCC/C=C\CCCCCCCC(=O)OCCO
AC50 [5]: 19.5 µM (active)

O=S1(=O)OC(c2ccc(O)cc2)(c2ccc(O)cc2)c2ccccc21
outcome [2]: inactive
outcome [3]: inactive
outcome [4]: inactive
AC50 [5]: 100 µM (active)

O=c1cc(-c2ccccc2)oc2ccccc12
outcome [2]: inactive
outcome [3]: inactive
outcome [4]: inactive

O=C(C=Cc1ccccc1)OCc1ccccc1
outcome [2]: inactive
AC50 [3]: 26.3 µM (active)
outcome [4]: inactive
AC50 [5]: 14.6 µM (active)

CCCCCCCCCCCCCOP(=O)(O)O
AC50 [5]: 80.5 µM (active)

CC(C)C1=CC2=CC[C@@H]3[C@](C)(CCC[C@@]3(C)C(=O)O)[C@H]2CC1
AC50 [5]: 100 µM (active)

Oc1ccc(Cl)cc1Cc1cc(Cl)ccc1O
AC50 [2]: 102 µM (active)
AC50 [4]: 100 µM (active)
AC50 [5]: 88.4 µM (active)

CCOC(=O)CC
outcome [2]: inactive
outcome [3]: inactive
outcome [4]: inactive

CCN(CCC#N)c1ccc(N=Nc2c(Cl)cc([N+](=O)[O-])cc2Cl)cc1
outcome [2]: inactive
outcome [3]: inactive
AC50 [4]: 100 µM (active)
outcome [5]: inactive

O=C(c1ccccc1)C1CCC1
outcome [3]: inactive

CCCCCCCC[N+](C)(CCCCCCCC)CCCCCCCC
AC50 [2]: 39.3 µM (active)
AC50 [4]: 19.2 µM (active)
AC50 [5]: 20.6 µM (active)

Cc1ccc(C(C)c2ccc(C)c(C)c2)cc1C
outcome [3]: inactive

CCCCC(CC)CCC(CC(C)C)OS(=O)(=O)O (stereo not given)
outcome [3]: inactive
outcome [4]: inactive

Cc1ccc(N/N=c2\c(=O)cc/c(=N/Nc3ccc(S(=O)(=O)O)cc3)c2=O)c(C)c1
outcome [5]: inactive

OC1CCCC1
outcome [2]: inactive
outcome [3]: inactive
outcome [4]: inactive
